Screening results as filed in PubChem.
FMDV inh: blocks foot and mouth disease virus. FMDV antiviral cell-based qHTS. Potency, µM (series often up to 57.9 µM), usual class: inhibitors. 1.2% of 410,000 active. AID 1159524; calls by dose curve; tested in HEK293T cells; further: read-out not given here; nearly all actives have a fitted effect of over 45% in size
HCV inhibitor: inhibitors of hepatitis C virus infection. Huh7.5.1 HCVcc-Cre infection, luciferase reporter, 44 h. Potency, µM (top dose mostly 41.8 µM), usual class: inhibitors. 3.4% of 340,000 active; active means well fitted inhibition curve with a large enough effect; inconclusive means small, poorly fitted or top-dose-only effect, or another doubt; inactive means no such curve, though single readings can be large or run the other way
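1,000 cells/well; 4 h culture; + compound; + HCVcc-Cre (~0.5 moi); 44 h; luciferase substrate, RT 15 min; read 15 sec.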
LASV entry inh: Lassa virus entry inhibition; Lassa virus pseudotype entry inhibition, cell reporter; Potency, µM (top dose mostly 37.9 µM), hits mostly inhibitors; 1.2% of 300,000 active; calls by dose curve; tested in HEK293 cells; further: nearly all actives have a fitted effect of over 50% in size
HCMV antiviral: blocks human cytomegalovirus replication; AID 1259415; 4.5% of 410,000 active; activity change, negative = inhibition, % at 57.5 µM; HFF cells, HCMV-luciferase reporter, 72 h; stronger effect = lower value; in the data active means activity change below about -60%; inconclusive means no clear call, values can overlap the other calls; inactive means above about -39%
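Steps: HFFs plated, 16 h 37C; compounds added; HCMV-luciferase added to MOI 1 PFU/cell; 72 h 37C; OneGlo reagent, 5 min room temperature; luminescence read, normalized to controls.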
Marburg entry inh: Marburg virus entry inhibition. Marburg virus pseudotyped entry inhibition, cell reporter. Potency, µM (highest dose often 37.8 µM), actives largely listed as inhibitors. 1.8% of 300,000 active; calls by dose curve; tested in HEK293 cells
A number is an active result; - = inactive; ? = inconclusive; . = not tested or not shown; ! = a repeat was not active. A selection: hits, their analogues and other compounds. The true share with any hit is near 7.9%.

SMILES	FMDV inh	HCV inhibitor	LASV entry inh	HCMV antiviral	Marburg entry inh
Cc1ccc2sc(N(CCCN(C)C)C(=O)c3ccco3)nc2c1C	-	.	-	-62	.
COc1ccc(NS(=O)(=O)c2cccc(C(=O)NCC(c3cccs3)N3CCOCC3)c2)cc1 (stereo not drawn)	-	-	-	-	-
Cc1ccc(C)c(N2CCN(S(=O)(=O)c3cc(C(=O)Nc4ccc(Oc5ccccc5)cc4)ccc3F)CC2)c1	-	.	-	-65	.
NNC(=O)c1cc2ccccc2cc1O	6.31µM	-	-	-74.0	?
O=C(/C=C\Nc1ccccc1Br)c1ccc2c(c1)OCO2	-	?	.	-	5.62µM
O=C1Nc2ccccc2Cc2ccccc21	-	.	.	-	.
CSc1c(CC(=O)Nc2ccc(F)cc2)n(Cc2ccccc2)c2ccccc12	-	-	-	-62	?
CCNC(=O)c1sc2ncnc(NCCCN3CCOCC3)c2c1C	-	.	.	.	.
CCN(CC(=O)Nc1ccc(OC)c(OC)c1)S(=O)(=O)c1ccc(C)cc1	12.6µM	?	-	-	-
O=C(NCCCc1nc2ccccc2n1Cc1ccc(Cl)cc1)c1ccco1	?	.	-	-	-
CCN1CCN(c2ncnc3scc(-c4ccc(OC)cc4)c23)CC1	-	-	-	-	-
COc1ccccc1/C=C/c1onc(C)c1S(=O)(=O)N1CCC(C(=O)N2CCC(C)CC2)CC1	-	.	-	-	.
O=C(Nc1ccc(N2CCCCC2)cc1)c1ccc2ccccc2n1	-	10µM	.	-	.
COc1ccc(-c2nn(-c3ccccc3F)cc2CNCCn2nc(C)cc2C)cc1	?	?	.	-73.1	.
CCOc1ccc(N(CC(=O)NC2CCCCC2)S(=O)(=O)c2ccc(C)cc2)cc1	-	-	-	-	-
COc1ccc2[nH]c(=O)c(CN(Cc3cccs3)S(=O)(=O)c3cccc4nsnc34)cc2c1	-	10µM!	?	?	16µM!
CC(=O)Nc1nc(C)c(-c2csc(Nc3ccccn3)n2)s1	-	10µM	-	-	?
COc1ccc2nc3cc(Cl)ccc3c(Nc3cc(CN4CCCC4)c(O)c(CN4CCCC4)c3)c2n1	.	.	.	-100	.
O=C1CN(C(=O)COC(=O)CNC(=O)c2ccc(Br)o2)c2ccccc2N1	-	-	-	-	-
C/C(N)=C(/C#N)C(=O)CSc1nnnn1-c1ccc(C)cc1	-	-	-	-	?
Cc1ccc(C)c(NC(=O)CSc2nc(=O)n(CCN(C)C)c3c2CCC3)c1	-	.	-	-	.
COCCCN(C(=O)c1ccco1)c1nc(-c2ccc(OC)cc2)cs1	-	?	?	-	?
CCc1ccc(C(=O)Nc2ccc(OC)c(S(=O)(=O)N3CCOCC3)c2)cc1	?	8.9µM	-	-89	-
Cc1nc(S(=O)(=O)N2CCOCC2)c(C#N)c(C)c1Cl	-	-	-	-105	-
COc1ccccc1-c1cc2c(Nc3cccc(S(C)(=O)=O)c3)nccc2[nH]1	.	.	.	-	.
SMILES	FMDV inh	HCV inhibitor	LASV entry inh	HCMV antiviral	Marburg entry inh
Cn1cc(/C=N/n2cnc3scc(-c4ccccc4)c3c2=O)c2ccccc21	-	6.31µM	-	-	?
N=C(N)SCCc1cccc(CCSC(=N)N)c1	-	-	.	-	-
Cc1cc(C)nc(N2CCCC(C(=O)Nc3cc(F)ccc3C)C2)n1 (stereo not drawn)	-	-	-	-	-
O=C(COC(=O)Cc1c(F)cccc1Cl)NC1CCS(=O)(=O)C1 (stereo not drawn)	-	-	-	-	-
S=C(Nc1ccccc1)NC1CCN(Cc2ccccc2)CC1	-	-	.	-	?
CC(=O)Nc1ccc(-c2nccc3[nH]nc(-c4cccc(C(F)(F)F)c4)c23)cc1	.	.	.	-102.0	.
C[N+]1(CC(=O)NNc2c3ccccc3nc3ccccc23)CCOCC1	.	.	.	-96	.
COCC(=O)N1CCC2(CCCN(c3ccncc3)C2)CC1	-	.	.	.	.
COCCNC(=S)NN=C1CCCCCC1	-	-	.	-115	.
COc1cc(/C=C/C(=O)c2ccc(NS(=O)(=O)c3ccc(C)cc3)cc2)ccc1OC(F)F	?	35µM	?	-71	?
Cc1ccccc1NC(=O)c1ccc2c(O)c(S(=O)(=O)c3ccccc3)c(=O)[nH]c2c1	-	-	-	-	.
CNC(=S)N(Cc1cccs1)Cc1cc2cc(OC)ccc2[nH]c1=O	?	-	-	-	?
O=C(Nc1ccc(OC(F)F)cc1)c1ccccn1	-	?	-	-	-
NC(CCc1ccccc1)c1csc(NC(=O)Nc2cccc(C(F)(F)F)c2)n1 (stereo not drawn)	-	.	.	-98	.
O=c1[nH]cnc2nc[nH]c12	-	.	.	.	.
Fc1ccc(Nc2c3c(nc4ccccc24)CCC3)cc1	-	14µM	?	-64	?
CCc1nn2c(=O)cc(COC(=O)c3cccc(NC(=O)c4cccs4)c3)nc2s1	-	.	-	-	.
CCCCn1c(=O)[nH]c(=O)c2c1nc(-c1ccccc1F)n2Cc1ccccc1OC	?	10µM	11.2µM	-	?
CCN(Cc1ccccc1)C(=O)COC(=O)c1cc(S(=O)(=O)Nc2c(C)n(C)n(-c3ccccc3)c2=O)ccc1C	-	-	-	-64.7	-
CCCCn1c(SCc2nnc(-c3ccccc3)o2)nc2c1c(=O)n(C)c(=O)n2C	-	.	-	-66	-
Cc1ccc(NC(=O)c2ccc(F)c(S(=O)(=O)N3CCc4ccccc4C3)c2)cc1F	-	.	-	-68	.
CN(C)c1ccc(NC(=S)NC23CC4CC(CC(C4)C2)C3)cc1	-	3.98µM	?	?	?
O=C(Nc1ccccc1F)N1C[C@@H]2[C@H](c3ccccc31)[C@H](CO)N2C(=O)Nc1ccccc1	.	.	.	-	.
COc1ccccc1CNC(=O)CCNS(=O)(=O)/C=C/c1ccc(C)cc1	-	-	.	-	.
CC(NC(=O)CCn1c(=O)c2cccn2c2ccc(F)cc21)c1ccccc1 (stereo not drawn)	-	.	-	-	.
SMILES	FMDV inh	HCV inhibitor	LASV entry inh	HCMV antiviral	Marburg entry inh
CCC(C(=O)Nc1cccc(C(=O)O)c1C)c1ccccc1 (stereo not drawn)	-	-	-	?	-
Cc1cc(N2CCN(C)CC2)nc2ccc(NC(=S)NCc3cccs3)cc12	-	10µM	?	-	?
Cc1c(C(=O)Nc2cccc(F)c2)oc2c1-c1nn(Cc3c(F)cccc3Cl)cc1CC2	-	.	-	-	.
Cc1cccc(OCCC(=O)Nc2ccc(C)c(S(=O)(=O)N3CCOCC3)c2)c1	?	12.6µM	.	-	.
CCCCN(CCO)c1ncnc2sc(-c3ccccc3)cc12	-	17.8µM	.	-	.
CCc1cccc2sc(N3CCN(C(=O)C4CC4)CC3)nc12	-	.	?	-	.
COc1ccc(NC(=O)c2c(NC(=O)C(F)(F)F)sc3c2CCCCC3)cc1	-	.	3.2µM	-	.
Cn1cc([N+](=O)[O-])c(C(=O)Nc2cc(Oc3cccnc3)cc([N+](=O)[O-])c2)n1	?	?	-	-106	-
CCOC(=O)c1ccc(N2C(=O)c3n[nH]c(-c4ccco4)c3C2c2ccc(C(=O)OC)cc2)cc1 (stereo not drawn)	?	.	?	-80	?
O=C(Nc1ccccc1N1CCCCC1)C1CCN(C(=O)c2ccc(Cl)cc2)CC1	?	?	-	-	?
COC1=C[C@@H]2C3=C([C@@H]2C1=O)[C@@H](NC(C)=O)CCc1cc(OC)c(OC)c(OC)c13	-	-	.	-	.
C#CC(C)(CC)NC(=O)Cn1nnc(-c2ccc(OCc3ccccc3F)cc2)n1 (stereo not drawn)	-	.	-	-	?
CC(NC(=O)c1ccco1)c1nc(-c2ccc(C(C)(C)C)cc2)no1 (stereo not drawn)	-	16µM	-	-	?
Cc1c(C#N)c(N)nc2c3c(sc12)NC(=O)CC3c1ccccc1 (stereo not drawn)	-	-	-	-	?
